The results in this text go back to the supplement of paper PMC13172266.

Holding throughout (assay): cell proliferation relative to vehicle (% of vehicle); higher = less growth inhibition
Holding throughout (conditions): 72 h

Test [1] deals with U2932 TK216-resistant clone 2. The gist of the method:
(§1)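 Growth medium with 10% FBS at 37°C and 5% CO2 was used to culture U2932, an ABC-DLBCL line, in parental form and as two clones rendered resistant to an ETS-targeting agent by repeated exposure over almost a year. These cells received compounds from a 348-member targeted inhibitor library at 500 nM or 50 nM for 72 h, followed by 4 h of MTT, a 25% SDS stop and an absorbance read on a Cytation 3. The percentage of proliferating cells is reported relative to DMSO vehicle.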

Test [2] concerns U2932 TK216-resistant clone 3. The gist of the method:
as §1

Test [3] concerns U2932 parental. The gist of the method:
as §1

Counter-ions that a name gives are not always drawn.

`COc1cc2c(Oc3ccc(NC(=O)C4(C(=O)Nc5ccc(F)cc5)CC4)cc3F)ccnc2cc1OCCCN1CCOCC1`: the cell proliferation in test [1] (50 nM) is 101; in test [1] (500 nM), 69.7; in test [2] (50 nM), 98.3; in test [2] (500 nM) it was 66; in test [3] (50 nM), 92.7; in test [3] (500 nM), 58.9.
On to `Cc1cc(Nc2nc(N[C@@H](C)c3ncc(F)cn3)ncc2Cl)[nH]n1`, for which the cell proliferation amounted to 116 in test [1] (50 nM); 108 in test [1] (500 nM); 105 in test [2] (50 nM); 117 in test [2] (500 nM); 96.7 in test [3] (50 nM); 91.5 in test [3] (500 nM).
Take `c1cc(-c2cnn3cc(-c4ccc(OCCN5CCCCC5)cc4)cnc23)ccn1` [Dorsomorphin 2HCl]: the cell proliferation in test [1] (50 nM) was 113; in test [1] (500 nM), 98; in test [2] (50 nM), 119; in test [2] (500 nM), 108; in test [3] (50 nM), 110; in test [3] (500 nM), 98.3.
For the compound `C=CCn1c(=O)c2cnc(Nc3ccc(N4CCN(C)CC4)cc3)nc2n1-c1cccc(C(C)(C)O)n1`, the cell proliferation stood at 89.6 in test [1] (50 nM); 20.5 in test [1] (500 nM); 99.7 in test [2] (50 nM); 38.7 in test [2] (500 nM); 94.7 in test [3] (50 nM); 33.1 in test [3] (500 nM).
As to `C[C@@H](N)[C@H]1CC[C@H](C(=O)Nc2ccncc2)CC1`, the cell proliferation was 98.8 in test [1] (50 nM); 102 in test [1] (500 nM); 100 in test [2] (50 nM); 103 in test [2] (500 nM); 94.8 in test [3] (50 nM); 97.7 in test [3] (500 nM).
Turning to `CC(C)(C)c1cnc(CSc2cnc(NC(=O)C3CCNCC3)s2)o1`, the cell proliferation came to 91.1 in test [1] (50 nM); 14.7 in test [1] (500 nM); 77.8 in test [2] (50 nM); 17.2 in test [2] (500 nM); 90.1 in test [3] (50 nM); 12.1 in test [3] (500 nM).
Take `CCC[C@H](NC(=O)/C(C#N)=C/c1cccc(Br)n1)c1ccccc1` [Degrasyn (WP1130)]: the cell proliferation in test [1] (50 nM) worked out at 105; in test [1] (500 nM), 102; in test [2] (50 nM) it was 106; in test [2] (500 nM) it was 94.8; in test [3] (50 nM), 92.5; in test [3] (500 nM), 86.4.
Take `C=CC(=O)N1C/C(=C\c2ccc([N+](=O)[O-])cc2)C(=O)/C(=C/c2ccc([N+](=O)[O-])cc2)C1`: the cell proliferation was 31.4 in test [1] (50 nM); -1.71 in test [1] (500 nM); 30.7 in test [2] (50 nM); -2.43 in test [2] (500 nM); 34.3 in test [3] (50 nM); 1.03 in test [3] (500 nM).
As to `O=c1[nH]c(=O)n([C@H]2C[C@H](O)[C@@H](CO)O2)cc1F` [Floxuridine], the cell proliferation in test [1] (50 nM) came out at 60.3; in test [1] (500 nM) it was 37.4; in test [2] (50 nM), 95.2; in test [2] (500 nM), 72.5; in test [3] (50 nM), 73.1; in test [3] (500 nM), 34.2.
For `CCOc1ccc(Cc2cc([C@@H]3O[C@H](CO)[C@@H](O)[C@H](O)[C@H]3O)ccc2Cl)cc1` [Dapagliflozin], the cell proliferation amounted to 103 in test [1] (50 nM); 103 in test [1] (500 nM); 101 in test [2] (50 nM); 107 in test [2] (500 nM); 103 in test [3] (50 nM); 96.2 in test [3] (500 nM).
Consider `Oc1cc(O)cc(/C=C/c2ccc(O)c(O)c2)c1` [Piceatannol], for which the cell proliferation is 97.8 in test [1] (50 nM); 99.7 in test [1] (500 nM); 97.6 in test [2] (50 nM); 100 in test [2] (500 nM); 98.7 in test [3] (50 nM); 94 in test [3] (500 nM).
For the compound `Cc1csc(-c2nnc(Nc3ccc(Oc4ncccc4-c4ccnc(N)n4)cc3)c3ccccc23)c1`, the cell proliferation in test [1] (50 nM) was 88; in test [1] (500 nM) it was 99.7; in test [2] (50 nM), 80.5; in test [2] (500 nM), 78; in test [3] (50 nM), 66.9; in test [3] (500 nM), 61.8.
Turning to `CN1CCCN(C(=O)c2cccc(-c3ccc(/C=C4/C(=O)Nc5ccc(Cl)cc54)o3)c2)CC1`, the cell proliferation turned out to be 105 in test [1] (50 nM); 80.8 in test [1] (500 nM); 97 in test [2] (50 nM); 88.5 in test [2] (500 nM); 104 in test [3] (50 nM); 96.5 in test [3] (500 nM).
With `Cc1nc(Nc2ncc(C(=O)Nc3c(C)cccc3Cl)s2)cc(N2CCN(CCO)CC2)n1` [Dasatinib], the cell proliferation was 74.2 in test [1] (50 nM); 63.7 in test [1] (500 nM); 66.1 in test [2] (50 nM); 52.4 in test [2] (500 nM); 75 in test [3] (50 nM); 60.9 in test [3] (500 nM).
As to `CN(C)c1nc(N(C)C)nc(N(C)C)n1` [Altretamine], the cell proliferation in test [1] (50 nM) is 105; in test [1] (500 nM), 102; in test [2] (50 nM), 106; in test [2] (500 nM), 96.6; in test [3] (50 nM) it was 97.7; in test [3] (500 nM), 104.
For `CO[C@H]1C[C@@H]2CC[C@@H](C)[C@@](O)(O2)C(=O)C(=O)N2CCCC[C@H]2C(=O)O[C@H]([C@H](C)C[C@@H]2CC[C@@H](O)[C@H](OC)C2)CC(=O)[C@H](C)/C=C(\C)[C@@H](O)[C@@H](OC)C(=O)[C@H](C)C[C@H](C)/C=C/C=C/C=C/1C` [Rapamycin (Sirolimus)], the cell proliferation in test [1] (50 nM) came to 62.4; in test [1] (500 nM) it was 62.1; in test [2] (50 nM), 60.3; in test [2] (500 nM), 59.4; in test [3] (50 nM), 58.2; in test [3] (500 nM) it was 58.9.
With `COc1cc(Nc2c(C#N)cnc3cc(OCCCN4CCN(C)CC4)c(OC)cc23)c(Cl)cc1Cl` [Bosutinib (SKI-606)], the cell proliferation in test [1] (50 nM) came out at 106; in test [1] (500 nM), 73.1; in test [2] (50 nM), 103; in test [2] (500 nM), 63.3; in test [3] (50 nM) it was 98.5; in test [3] (500 nM), 83.4.
In the case of `CC/C(=C(\c1ccccc1)c1ccc(OCCN(C)C)cc1)c1ccccc1` [Tamoxifen Citrate], the cell proliferation worked out at 98.9 in test [1] (50 nM); 89.7 in test [1] (500 nM); 89 in test [2] (50 nM); 86.3 in test [2] (500 nM); 82.1 in test [3] (50 nM); 79.1 in test [3] (500 nM).
As to `CC(=O)O[C@@]12CO[C@@H]1C[C@H](O)[C@@]1(C)C(=O)[C@H](O)C3=C(C)[C@@H](OC(=O)[C@H](O)[C@@H](NC(=O)OC(C)(C)C)c4ccccc4)C[C@@](O)([C@@H](OC(=O)c4ccccc4)[C@H]21)C3(C)C` [Docetaxel], the cell proliferation in test [1] (50 nM) amounted to 8.81; in test [1] (500 nM) it was 11.6; in test [2] (50 nM), 5.58; in test [2] (500 nM), 6.54; in test [3] (50 nM), 9.62; in test [3] (500 nM) it was 9.31.
As to `CC(C=CC(=O)NO)=CC(C)C(=O)c1ccc(N(C)C)cc1` (stereo not given) [Trichostatin A (TSA)], the cell proliferation turned out to be 68.3 in test [1] (50 nM); 8.5 in test [1] (500 nM); 74.5 in test [2] (50 nM); 4.96 in test [2] (500 nM); 67.2 in test [3] (50 nM); 2.14 in test [3] (500 nM).
Regarding `Nc1nc(F)nc2c1ncn2[C@@H]1O[C@H](COP(=O)(O)O)[C@@H](O)[C@@H]1O` [Fludarabine Phosphate], the cell proliferation in test [1] (50 nM) is 98.2; in test [1] (500 nM), 110; in test [2] (50 nM) it was 103; in test [2] (500 nM) it was 104; in test [3] (50 nM) it was 102; in test [3] (500 nM), 93.7.
Take `CN(C)C(=N)NC(=N)N` [Metformin HCl]: the cell proliferation amounted to 110 in test [1] (50 nM); 102 in test [1] (500 nM); 113 in test [2] (50 nM); 108 in test [2] (500 nM); 99.9 in test [3] (50 nM); 98.9 in test [3] (500 nM).
On to `O=C(O)c1ccc(-c2c[nH]c3ncc(-c4ccccc4)cc23)cc1C1CCCC1`, for which the cell proliferation in test [1] (50 nM) stood at 107; in test [1] (500 nM) it was 100; in test [2] (50 nM), 97.4; in test [2] (500 nM), 105; in test [3] (50 nM) it was 105; in test [3] (500 nM) it was 107.
Consider `O=C1c2c(O)ccc(O)c2C(=O)c2c(NCCNCCO)ccc(NCCNCCO)c21` [Mitoxantrone HCl], for which the cell proliferation in test [1] (50 nM) turned out to be 9.19; in test [1] (500 nM), 5.75; in test [2] (50 nM), 14.8; in test [2] (500 nM) it was 10.6; in test [3] (50 nM), 16.4; in test [3] (500 nM) it was 7.06.
Consider `O=C(O)C(Cc1c[nH]c2ccccc12)N1C(=O)c2ccccc2C1=O` (stereo not given), for which the cell proliferation was 97.2 in test [1] (50 nM); 102 in test [1] (500 nM); 99.2 in test [2] (50 nM); 98 in test [2] (500 nM); 100 in test [3] (50 nM); 96.1 in test [3] (500 nM).
